Test results as given in PubChem BioAssay AID1053173 (Broad Institute, 2014).
Among all 1,500 compounds or so, about 390 (26%) were called active. The rule behind the calls is not given here. The list is a sample of the results. Entries with a potency or affinity are not part of this list.

These compounds were tested against Histone-lysine N-methyltransferase NSD2 (Homo sapiens) (UniProt O96028) (assay: blockers of NSD2 H4 peptide methylation – biochemical, AlphaScreen, cherry-picked samples, dose response (AID 1053173;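 note: 0% = neutral control wells and -100% = positive control wells on each plate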)). Details: 120 min; series mostly up to 10 µM; activity change, negative = inhibition: at the top concentration.
Sequence of Histone-lysine N-methyltransferase NSD2 (Homo sapiens) (O96028 whole entry, looked up): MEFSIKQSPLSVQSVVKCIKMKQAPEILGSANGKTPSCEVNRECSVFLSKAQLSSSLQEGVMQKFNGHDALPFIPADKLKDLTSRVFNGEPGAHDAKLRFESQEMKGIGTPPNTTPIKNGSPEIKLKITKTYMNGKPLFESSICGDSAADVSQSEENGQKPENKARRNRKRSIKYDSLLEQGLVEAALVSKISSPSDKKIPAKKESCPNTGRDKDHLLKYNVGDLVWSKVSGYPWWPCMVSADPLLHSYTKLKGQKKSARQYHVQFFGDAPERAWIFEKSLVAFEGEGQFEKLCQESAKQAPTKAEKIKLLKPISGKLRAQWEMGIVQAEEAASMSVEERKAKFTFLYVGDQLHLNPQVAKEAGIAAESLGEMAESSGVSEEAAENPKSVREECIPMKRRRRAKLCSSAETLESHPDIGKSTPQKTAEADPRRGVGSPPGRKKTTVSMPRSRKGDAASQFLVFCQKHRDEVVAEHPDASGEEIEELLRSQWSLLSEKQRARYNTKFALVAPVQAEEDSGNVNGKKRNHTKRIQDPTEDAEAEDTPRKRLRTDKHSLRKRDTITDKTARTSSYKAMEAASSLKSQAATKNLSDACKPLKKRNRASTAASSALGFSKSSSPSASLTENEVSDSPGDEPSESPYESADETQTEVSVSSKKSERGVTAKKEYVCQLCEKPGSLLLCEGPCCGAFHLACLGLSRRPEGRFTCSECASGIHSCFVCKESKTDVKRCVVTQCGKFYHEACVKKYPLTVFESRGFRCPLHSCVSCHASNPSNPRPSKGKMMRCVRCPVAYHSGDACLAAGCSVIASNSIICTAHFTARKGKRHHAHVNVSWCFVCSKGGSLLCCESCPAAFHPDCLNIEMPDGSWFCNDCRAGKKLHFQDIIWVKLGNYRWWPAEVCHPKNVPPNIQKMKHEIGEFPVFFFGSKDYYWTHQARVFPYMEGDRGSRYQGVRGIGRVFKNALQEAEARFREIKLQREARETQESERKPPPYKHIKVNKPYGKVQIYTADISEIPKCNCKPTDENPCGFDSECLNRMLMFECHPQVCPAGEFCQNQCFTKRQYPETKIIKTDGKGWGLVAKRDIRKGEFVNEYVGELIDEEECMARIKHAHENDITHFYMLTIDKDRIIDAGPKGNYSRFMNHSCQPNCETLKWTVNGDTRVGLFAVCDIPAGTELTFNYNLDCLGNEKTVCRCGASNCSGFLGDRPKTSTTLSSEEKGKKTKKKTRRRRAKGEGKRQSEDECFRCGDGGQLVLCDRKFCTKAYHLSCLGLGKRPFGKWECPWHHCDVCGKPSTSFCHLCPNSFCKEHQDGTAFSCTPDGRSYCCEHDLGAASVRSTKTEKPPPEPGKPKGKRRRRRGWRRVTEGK

Activity change, negative = inhibition, inactive:
O=C(COc1ccc(S(=O)(=O)N2CCCC2)cc1)Nc1ccc(F)cc1 1.47%, O=C(O)CC(C(=O)O)N1C(=O)/C(=C/c2ccc(-c3nc4ccccc4s3)o2)SC1=S (stereo unspecified) -6.38%, O=C(O)COc1ccc(/C=C/C(=O)c2ccc3ccccc3c2)cc1 -9.29%, O=C(CNC(=O)c1ccccc1)Oc1ccc([N+](=O)[O-])cc1 -4.16%, C=CCC1CCCCC1=C(C#N)c1ccccc1 (stereo unspecified) -3.42%, NC1=NC(=Nc2ccc(Br)cc2)c2ccccc21 -5.36%, CC(=O)Nc1ccc(S(=O)(=O)/N=C2/NC(=O)/C(=C\c3ccco3)S2)cc1 -9.65%, Cc1[nH][nH]c(=O)c1C(c1ccc(-c2ccc(Cl)c(C(=O)O)c2)o1)c1c(C)[nH][nH]c1=O -7.88%, Cc1[nH][nH]c(=O)c1C(c1c(C)[nH][nH]c1=O)c1cn(C)c2ccccc12 -2.97%, COc1ccc2c(c1)Cc1sc(NC(=O)c3cccnc3)nc1-2 4.51%, Cc1ccc(N2CN=c3s/c(=C\c4ccccn4)c(=O)n3C2)cc1 -0.608%, Cc1c(-c2cccc(Cl)c2)nc2ccccc2c1C(=O)OC/C(O)=C(\C#N)c1nc2ccccc2[nH]1 -3.82%, COc1ccc(C=C(c2nc3ccccc3s2)c2nc3ccccc3s2)cc1O -9.17%, O=C(NC1CCCc2ccccc21)c1ccccc1OC(F)F (stereo unspecified) 0.349%, O=C1Nc2ccc(S(=O)(=O)NCc3ccco3)c3cccc1c23 0.667%, COc1ccc(NC2CCCN(C(=O)c3ccccc3N3CCOCC3)C2)cc1OC (stereo unspecified) -0.733%, Cn1c(NNC(=O)c2c(F)cccc2F)cc(=O)n(C)c1=O 6%, Nc1nonc1-c1nc2ccccc2n1CC(=O)N/N=C/c1ccc(-c2ccccc2C(=O)O)o1 -10.2%, Cc1[nH][nH]c(=O)c1C(c1ccc(-c2ccccc2C(=O)O)o1)c1c(C)[nH][nH]c1=O -9.78%, O=C(CSc1n[nH]c(-c2ccncc2)n1)Nc1ccc(Cl)c(Cl)c1 -5.23%, Cc1nnc(N/N=C\c2ccc(-c3cccc(C(=O)O)c3)o2)n1N 1.17%, Cc1ccc(-c2ccc(/C=N/NC(=O)CN3CCOCC3)o2)cc1[N+](=O)[O-] -0.384%, O=C(CCN1CCOCC1)NCC1COc2ccccc2O1 (stereo unspecified) 4.15%, COc1cc(CC(=O)NCC2COc3ccccc3O2)cc(OC)c1OC (stereo unspecified) 4.11%, COc1cc(C(=O)NC2CCCc3ccccc32)cc(OC)c1OC (stereo unspecified) -3.18%, CN(C)/C=C1\C=C2C(=O)c3ccccc3N2C1=O -11.9%, Cc1c(C)c2cc(Cl)c(O)c(CN(C)C)c2oc1=O -4.88%, Nc1nonc1C(=O)NCCNC(=O)c1ccccc1F 4.89%, O=C(Nc1cccnc1)c1ccc(COc2ccccc2Cl)o1 -3.23%, CNc1ccc(Br)cc(C(=O)/C=C/c2ccc(OC)cc2)c1=O -11.9%, O=C(CCc1nnc(CCCCc2ccccc2)o1)NC1CCCC1 0.963%, Cc1ccc(-n2nc(C(=O)NCc3ccc(C)o3)c3c4ccccc4n(C)c3c2=O)cc1 -0.692%, CC(C)(C#N)NC(=O)C1CCCN1S(=O)(=O)c1ccc2ccccc2c1 (stereo unspecified) -3.31%, Cc1ccc2cccc(NC3OC(=O)c4ccccc43)c2n1 (stereo unspecified) -5.91%, COc1cc(C(=O)Nn2c(O)c(C3=c4ccccc4=NC3=O)sc2=S)ccc1O 1.57%, CC(=O)N1CCN(c2ccccc2NC(=O)c2ccc3ccccc3c2)CC1 4.94%, CN1CCN(c2ccc(NC(=O)COc3ccc4ccccc4c3)cc2)CC1 6.91%, COc1c(F)c(F)c(C(=O)Nc2cccc(Cl)c2N2CCOCC2)c(F)c1F -1.41%, Nc1c2c(=O)oc(-c3ccccc3)cc2nn1-c1ccccc1 0.608%, Cc1ccccc1-c1ocnc1C(=O)Nc1ccccc1NC(=O)c1ccccn1 -3.59%, O=C(N/N=C/c1cc2c(cc1[N+](=O)[O-])OCO2)c1ccccn1 1.47%, O=C(Nc1cccc(C(F)(F)F)c1)c1cc(-c2ccco2)on1 -0.125%, Cc1cccc(N2CCN(S(=O)(=O)c3c(C)nc4scc(C)n4c3=O)CC2C)c1 (stereo unspecified) 4.46%, O=C(Nc1cc(S(=O)(=O)Nc2ccccc2F)ccc1Cl)c1ccc(F)cc1F -4.71%, CC1CC(C)CN(C(=O)C2CCN(S(=O)(=O)c3cccs3)CC2)C1 (stereo unspecified) -1.91%, Cn1c(=O)c2c(nc(CN3CCc4ccccc4C3)n2CCc2ccccc2)n(C)c1=O -0.06%, Cc1ccccc1-n1nc(C)c2c1N=C1C(Cl)=CC(Cl)=CN1C2c1ccc(C(=O)O)cc1 (stereo unspecified) -5.97%, CC(C)N(Cc1ccccc1)C(=O)C1CCCN(c2ncnc3c2nc2n3CCCCC2)C1 (stereo unspecified) -1.45%, COc1ccc(NC(=O)c2ccc(F)c(F)c2)c2ccccc12 2.95%, c1ccc(-c2cc(-c3ccccc3)n3ncnc3n2)cc1 -0.881%, COCCNC(=O)Cc1c(C)c2c(cc(C)c3c(C)coc32)oc1=O -2.39%, CC1CCN(C(=O)CN(Cc2ccc(Cl)cc2)S(C)(=O)=O)CC1 -3.55%, CCc1ccccc1NC(=O)CSc1nc2n[nH]c(C)c2c(=N)n1-c1cccc(OC)c1 0.33%, CSc1ccccc1NC(=O)CN(C)C(=O)COc1ncnc2ccccc12 4.86%, CC(NC(=O)COC(=O)c1ccc([N+](=O)[O-])s1)c1ccccc1 (stereo unspecified) -0.22%, COCCOC(=O)C1=C(C)NC(C)=C(C(=O)OC(C)C)C1c1cccc([N+](=O)[O-])c1 (stereo unspecified) -0.917%, Nn1cnnc1N/N=C\c1ccc(-c2ccccc2[N+](=O)[O-])o1 -6.2%, Cc1nnc(N/N=C/c2ccc(-c3ccccc3F)o2)n1N -3.53%, CC(C)c1ccc(NC(=S)N2CCCC(c3ccc(F)cc3)=N2)cc1 6.21%, Cc1ccc(NC(=S)N2CCC(NC(=O)c3cccc(F)c3)CC2)cc1 4.83%, COc1ccc(S(=O)(=O)N2CCCC(C(=O)NCCCn3ccnc3)C2)cc1OC (stereo unspecified) -0.379%, CC1CN(c2nc3c(c(=O)n(Cc4ccc(Cl)cc4)c(=O)n3C)n2C)CC(C)O1 (stereo unspecified) 0.136%, O=c1c2c(n3cnnc3n1-c1ccccc1)-c1ccccc1CC21CCCC1 0.452%, N#Cc1cc(-c2ccccc2)nnc1Oc1ccccc1Cl -2.46%, CCN(CC)S(=O)(=O)c1ccc(-c2cn3cc(Cl)ccc3n2)cc1 4.2%, COc1ccc(C(=O)N(Cc2cccs2)C2CCS(=O)(=O)C2)cc1 (stereo unspecified) -0.94%, CCOC(=O)Nc1cc(C(=O)OC)ccc1C -1.18%, Cc1cc(C(=O)COc2cccc(-n3cnnn3)c2)c(C)n1-c1ccccc1 -0.173%, O=C(Nc1ccc(Br)cc1)c1ccc(-n2cnnn2)cc1 -2.68%, O=C(C1CC1)N1CCc2[nH]c3ccccc3c2C1 -2.06%, C=CCn1c(N)c(C(=O)NCC2CCCO2)c2nc3ccccc3nc21 (stereo unspecified) 2.42%, COc1ccccc1NC1C=CS(=O)(=O)C1 (stereo unspecified) -0.449%, CC1CCCC(C)N1C(=O)COC(=O)c1ccc([N+](=O)[O-])o1 (stereo unspecified) -9.53%, COc1ccccc1NC(=O)c1ccccc1NS(=O)(=O)N1CCCC1 -2%, CCN1CCc2nc3ccccc3c(C(=O)Nc3ccc(NC(C)=O)cc3)c2C1 -11.6%, O=C1ON=C(c2ccccc2)/C1=C/c1ccc(O)cc1 -0.931%, Nc1nc(Nc2ccccc2F)nc(NCCO)c1[N+](=O)[O-] 2.06%, CCCCn1c(=O)[nH]c2nc3cc(N)ccc3nc2c1=O 0.883%, COc1ccc(C(=O)NCc2nnc(SCC(=O)Nc3cc(C)cc(C)c3)o2)cc1OC -0.567%, Cc1nnc(N/N=C/c2ccccc2O)n1N 0.875%, COc1ccc(/C=N/Nc2nnc(C)n2N)cc1OC -5.85%, CN(C)S(=O)(=O)c1ccc(NC(=O)CCNC(=O)c2ccco2)cc1 3.08%, CC(=O)c1cccc(NC(=O)CC2CCCC2)c1 -1.9%, Cc1nc2ccc(S(=O)(=O)N3CCCCC3)cc2s1 -1.08%, CC(=O)NCCN1C(=O)C2C3c4ccccc4C(c4ccccc43)C2C1=O (stereo unspecified) 4.66%, CCOC(=O)c1sc2nc(C)nc(NC3CCC(O)CC3)c2c1C (stereo unspecified) 0.285%, CCCCC(=O)OCc1cn(-c2ccc(Cl)cc2)nn1 -2.69%, Cc1cccc(NC(=O)C2CCN(C(=O)NCc3ccccc3)CC2)c1C 2.02%, CN1C(=O)C(CCC(=O)O)NC1=S (stereo unspecified) -0.941%, Cc1cccc(NC(=O)CSCC(=O)NCc2cccc(C(F)(F)F)c2)c1 -1.1%, O=C(NCCCO)c1ccc2nc(-c3ccco3)c(-c3ccco3)nc2c1 -10.6%, O=C(O)c1cc(-c2ccco2)nn1-c1ccc(Cl)cc1 -13.9%, O=C1CCN(Cc2ccccc2)N1 7.16%, COc1ccc2c(c1)Cc1sc(NC(=O)c3cccs3)nc1-2 -6.4%, COc1ccc(C(=O)OCC(=O)Nc2c(C)n(C)n(-c3ccccc3)c2=O)cc1 5.18%, O=Nc1ccc(O)c2ncccc12 1.26%, Cc1ccc(C#N)c(SCc2ccccc2F)n1 -0.897%, O=c1[nH]c(NCCO)c(N=Cc2ccccc2)c(=O)[nH]1 0.744%, COc1ccc(C2CCc3cc4c(cc3C2=NOC(C)=O)OCO4)cc1OC (stereo unspecified) -3.53%, Cc1cc(C)n(CC(O)COc2c(C)cccc2C)n1 (stereo unspecified) 0.908%, O=C(CN1CCOCC1)NCCNC(=O)CN1CCOCC1 1.46%, CCNC(=O)C1(C)CCCN(C(=O)c2ccc3ccccc3n2)C1 (stereo unspecified) 2.47%, NC(=O)COC(=O)c1ccc(Cl)c(S(=O)(=O)N2CCN(c3ccc(F)cc3)CC2)c1 -3.71%, Cc1ccc(CC(=O)Nc2nncs2)cc1 -3.28%, COc1cc(NC(=O)c2ccccc2)c(OC)cc1NC(=O)CSc1[nH]c(=O)cc(C)c1C#N -2.43%, CCc1sc(C(=O)Nc2nc(C)cs2)cc1C -1.21%, Cc1ccc2cccc(OCc3ccc(Br)cc3)c2n1 0.04%, CC(Nc1ccc2ccccc2c1)C(=O)N/N=C/c1ccncc1 (stereo unspecified) 1.12%, Cc1sc2nc[nH]c(=S)c2c1-c1ccccc1 -1.69%, O=c1[nH]nc(Br)c(=O)n1C(c1ccccc1)c1ccccc1 1.07%, O=C(CSc1nccn1-c1ccc(F)cc1)NCc1ccc(F)cc1 -0.835%
